{"source": "PubChem BioAssay (NCI)", "note": "About 83,000 compounds went through this panel and 20% of them were active in at least one assay; those are over-represented in the sample as a whole.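 Values shown are percent growth following 48 h exposure of cells in 96-well plates to a single concentration of compound; below 10 was considered active.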 Unmarked numbers belong to inactive results. The source made the active and inactive calls.", "data": [{"tested_on": "HL-60(TB) leukemia", "experiment": "NCI-60 one-dose screen, 48 h (100 = growth as untreated, 0 = no growth, -100 = all killed)", "conditions": "10 µM unless noted", "procedure": "Growth inhibition of the HL-60(TB) human tumor cell line is measured as a screen for anti-cancer activity. Cells are grown in 96 well plates and exposed to the test compound for 48 hours. Compounds are tested at a single concentration, which is 10^-5 M for most compounds. The reported endpoint is percent growth (GI% or GIPRCNT), where numbers from 0 - 100% represent growth inhibition, and numbers from -100% - 0 represent cell death. For example, a value of 40 represents 60% growth inhibition. A value of 0 means no net growth occurred over the course of the experiment. A value of -40 indicates 40% of cells at the beginning of the experiment died by the end of the experiment. A value of -100 means all cells are dead at the end of the experiment.\nNCI-60 Human Tumor Cell Lines Screen was performed using the standard one-dose NCI protocol, which is described in more detail at https://dtp.cancer.gov/discovery_development/nci-60/default.htm.\nCompounds with GIPRCNT values below 10 were considered active. Activity score was based on GIPRCNT using the following formula: […]\nScore is 0 for GIPRCNT values of 100 or above, 50 for GIPRCNT values of 0, and 100 for GIPRCNT values of -100.", "values": [{"smiles": "CC(=O)Nc1ccc(NC(=O)Nc2cccc(-c3nc(-c4ccc(NC(=O)c5cccs5)cc4Cl)no3)c2)cc1C(F)(F)F", "growth": "5.88% (active)"}, {"smiles": "Brc1cccc(/C=N/Nc2nc(N/N=C/c3cccc(Br)c3)nc(N3CCOCC3)n2)c1", "growth": "-10.2% (active)"}, {"smiles": "O=C1Nc2ccccc2/C1=C/c1ccc(CO)n1-c1ccc(Cl)cc1", "growth": "15.8%"}, {"smiles": "O=c1[nH]c2ccc(Cl)cc2cc1CSc1ccccc1Nc1nccc(-c2ccc(Cl)cc2)n1", "growth": "78.5%"}, {"smiles": "O=C(Nc1ccc(Cl)c(C(F)(F)F)c1)Nc1ccc2oc(=O)ccc2c1", "growth": "26%"}, {"smiles": "CN1CCN(Cc2ccc(NC(=O)c3cncc(C#Cc4cnc5ccc(OCC(F)F)nn45)c3)cc2C(F)(F)F)CC1", "growth": "-52.2% (active)"}, {"smiles": "N#Cc1c(-c2cccs2)cc(-c2cnccn2)nc1SCC(=O)N/N=C/c1ccccc1", "growth": "110%"}, {"smiles": "O=C(NNc1nc2cc(F)cc(F)c2n2cccc12)c1ncccn1", "growth": "-2.92% (active)"}, {"smiles": "O=C(CCCCCCN1CC(=O)N2[C@@H](c3cccc(Br)c3)c3[nH]c4ccccc4c3C[C@H]2C1=O)NO", "growth": "6.52% (active)"}, {"smiles": "C#Cc1nc(C(=O)NCCC(=O)Nc2ccc(NC(=O)c3ccc(/C=C/C(=O)c4nccn4C)cc3)cc2)cs1", "growth": "12.2%"}, {"smiles": "O=C(CNc1nc(-c2cccc([N+](=O)[O-])c2)cs1)Nc1cccc(Cl)c1", "growth": "105%"}, {"smiles": "CC(=O)Oc1ccccc1C(=O)Nc1ccc(C(=O)/C=C/c2cccs2)cc1", "growth": "103%"}, {"smiles": "CS(=O)(=O)c1ccc(-n2cc(/C=C/C(=O)c3ccc(NC(=O)CO[N+](=O)[O-])cc3)c(-c3ccc(Cl)cc3)n2)cc1", "growth": "109%"}, {"smiles": "O=C(CN1C(=O)/C(=C/c2ccccc2)SC1=S)N1CCOCC1", "growth": "89.1%"}, {"smiles": "Cc1c(NC(=O)CSc2nc3sc4c(c3c(=O)n2-c2ccc(Cl)cc2)CCCC4)c(=O)n(-c2ccccc2)n1C", "growth": "80%"}, {"smiles": "CN1CCN(c2ccc(NC(=O)Nc3ccc4c(ccn4-c4cccc(C(N)=O)n4)c3)cc2C(F)(F)F)CC1", "growth": "66.1%"}, {"smiles": "COC(=O)/C=C/c1c(C2(C)NC(=O)c3ccccc3N2)c(=O)oc2ccc(Cl)cc12", "note": "(stereo not given)", "growth": "109%"}, {"smiles": "CCNC(=O)N1CCc2cc(OC)c(OCCc3ccc(OC)c(N)c3)cc2C1c1ccc(C)cc1C", "note": "(stereo not given)", "growth": "16.5%"}, {"smiles": "CSc1ccc(/C(=N/N=C(N)N)c2ccc(F)cc2)cc1", "growth": "-31.7% (active)"}, {"smiles": "CC(C)(C)c1ccc(-c2nnc(-c3nc4ccccc4nc3Cl)o2)cc1", "growth": "13.6%"}, {"smiles": "CCCCCc1ccc(S(=O)(=O)Nc2cc(-c3csc(N)n3)ccc2OC)cc1", "growth": "60.8%"}, {"smiles": "O=C(O)CC1CCN(c2ccc3nnc(Cl)n3n2)CC1", "growth": "104%"}, {"smiles": "Clc1ccc2[nH]cc(-c3cncn3CCc3ccc4c(c3)OCO4)c2c1", "growth": "52.1%"}, {"smiles": "C#CCOc1ccccc1C(OC(=O)c1ccccc1)C(=O)NC(C)(C)C(C)(C)C", "note": "(stereo not given)", "growth": "95.1%"}, {"smiles": "COc1ccc(NC(=O)Cn2cc(CN3C(=O)c4ccc([N+](=O)[O-])cc4C3=O)nn2)cc1", "growth": "95.1%"}, {"smiles": "CCCCCCNC(=O)Oc1ccc(/C(=C(\\C)c2ccc(OC)cc2)c2ccc(OCCN(C)C)cc2)cc1", "growth": "56.3%"}, {"smiles": "Cn1cc(-c2cc(N)n3nc(-c4cn(C)c5ccc(Br)cc45)cc3n2)c2cc(Br)ccc21", "growth": "26.7%"}, {"smiles": "C#Cc1nc(/C=C\\CCCCCCC(=O)NO)cs1", "growth": "-53.8% (active)"}, {"smiles": "COc1ccc(OC)c(CCn2cncc2-c2c[nH]c3ccc(Cl)cc23)c1", "growth": "7.06% (active)"}, {"smiles": "O=C1/C(=C/c2ccccc2[N+](=O)[O-])Oc2ccc(O)cc21", "growth": "24.3%"}, {"smiles": "COC1CCN(Cc2ccc3c(NNC(=O)c4cnccn4)nc4cc(F)ccc4n23)C1", "note": "(stereo not given)", "growth": "-19.4% (active)"}, {"smiles": "NS(=O)(=O)c1ccc(Nc2nc(SCC(=O)c3ccc(Cl)cc3)nc3c2CCCC3)cc1", "growth": "59.3%"}, {"smiles": "CCN1C(=O)N(CC)C2SC(N/N=C/c3cccs3)=NC21", "note": "(stereo not given)", "growth": "1.27% (active)"}, {"smiles": "COc1cc2nc(-c3ccc(Cl)cc3)cc(OCCCNCC3CCCO3)c2cc1OC", "note": "(stereo not given)", "growth": "32.1%"}, {"smiles": "CCCCc1nc2c(N)nc3ccccc3c2n1Cc1ccc(OC)cc1", "growth": "31%"}, {"smiles": "COc1ccc(-n2c(/C=C3\\C(=O)Nc4ccccc43)ccc2CO)cc1", "growth": "92.7%"}, {"smiles": "O=C(CSc1nnc(-c2ccc(Cl)cc2)n1-c1ccccc1)Nc1cccc(F)c1", "growth": "71.7%"}, {"smiles": "CC(=O)c1nnn(-c2c(C(=O)n3nc(C)cc3C)sc(=S)n2-c2ccccc2)c1C", "growth": "110%"}, {"smiles": "Clc1ccc(-c2csc(Nc3cccc(Nc4csc(-c5ccc(Cl)cc5)n4)c3)n2)cc1", "growth": "96.1%"}, {"smiles": "COc1ccc(NC2=CC(=O)C(C)=C(C)C2=O)cc1", "growth": "80.2%"}]}]}
